Compounds without any hit were thinned out: in the full panel of roughly 79,000, 15% have a hit. A number with no mark means an inactive call. Active and inactive are the calls of the source. No stated cut-off is given here; in the data, active means growth inhibition above about 70%; inactive means the rest.
Assays:
[1] = NCI Yeast Anticancer Drug Screen. Data for the rad50 strain (AID 155);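 further: 0% = growth of vehicle-only cultures of the same strain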; conditions: S. cerevisiae rad50 strain growth inhibition, stronger effect = higher value
Summary of the method: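 Inhibition values express reduced yeast growth in compound-treated cultures relative to vehicle-treated controls.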

[2] = NCI Yeast Anticancer Drug Screen. Data for the mec2-1 strain (AID 157); conditions: S. cerevisiae mec2-1 strain, stronger effect = higher value
Summary of the method: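 Mutant yeast (mec2-1) grown with compound; growth inhibition relative to vehicle control reported.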

[3] = NCI Yeast Anticancer Drug Screen. Data for the sgs1 mgt1 strain (AID 161);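 further: 0% = growth of cultures given vehicle only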; conditions: S. cerevisiae sgs1 mgt1 strain, stronger effect = higher value
Summary of the method: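 This yeast growth screen uses a strain with defined DNA-repair lesions; compound-treated growth is compared with vehicle-treated growth.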

[4] = NCI Yeast Anticancer Drug Screen. Data for the cln2 rad14 strain (AID 165);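 further: 0% = growth equal to vehicle treated cultures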; conditions: S. cerevisiae cln2 rad14 strain, stronger effect = higher value
Summary of the method: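 Readout is yeast growth inhibition versus vehicle-treated controls, using a strain with cln2 and rad14 alterations exposed to compound.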

[5] = NCI Yeast Anticancer Drug Screen. Data for the bub3 strain (AID 167); conditions: S. cerevisiae bub3 mutant strain, stronger effect = higher value
Summary of the method: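 Steps: expose the mutant yeast strain to compound; grow alongside vehicle-treated cultures; measure growth; express inhibition against the vehicle cultures.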

[6] = NCI Yeast Anticancer Drug Screen. Data for the mlh1 rad18 strain (AID 175); conditions: S. cerevisiae mlh1 rad18 strain growth inhibition, stronger effect = higher value
Summary of the method: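 Genetically defined yeast (DNA repair-deficient) exposed to compounds; growth inhibition determined relative to vehicle.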

[7] = at 5.0 µM (retest, dose inferred, filed as 0.5)
[8] = at 50.0 µM (retest, dose inferred, filed as 5.0)

Row | SMILES | growth inhibition [1, 7] | growth inhibition [1, 8] | growth inhibition ([1]; at 50.0 µM) | growth inhibition [2, 7] | growth inhibition [2, 8] | growth inhibition ([2]; at 50.0 µM) | growth inhibition [3, 7] | growth inhibition [3, 8] | growth inhibition ([3]; at 50.0 µM) | growth inhibition [4, 7] | growth inhibition [4, 8] | growth inhibition ([4]; at 50.0 µM) | growth inhibition [5, 7] | growth inhibition [5, 8] | growth inhibition ([5]; at 50.0 µM) | growth inhibition [6, 7] | growth inhibition [6, 8] | growth inhibition ([6]; at 50.0 µM)
1 | CN1CCN(c2ccc3nc(-c4ccc5nc(-c6ccc(N(C)CCCl)cc6)[nH]c5c4)[nH]c3c2)CC1 | 1% | 99% (active) | 98.4% (active) | -10% | 99% (active) | 98.8% (active) | -7% | 99% (active) | 98.8% (active) | 47% | 99% (active) | 98.6% (active) | -18% | 99% (active) | 98.8% (active) | – | – | –
2 | CC(=O)[C-](Cl)C(C)=O.CC(=O)[C-](Cl)C(C)=O.CC(=O)[C-](Cl)C(C)=O.[Ru+3] | 16% | 98% (active) | 34.6% | 15% | 99% (active) | 84.8% (active) | 16% | 99% (active) | 53.8% | 8% | 99% (active) | -1.7% | -1% | 99% (active) | -17.4% | 6% | 99% (active) | 76.8% (active)
3 | CCO[C@@H]([CH2][Hg][Cl])[C@](C)([CH2][Hg][Cl])OCC | 99% (active) | 99% (active) | 99.4% (active) | 99% (active) | 99% (active) | 99.6% (active) | 99% (active) | 99% (active) | 99.5% (active) | 98% (active) | 99% (active) | 99.3% (active) | 99% (active) | 99% (active) | 99.3% (active) | 99% (active) | 99% (active) | 99.3% (active)
4 | Cc1ccc2c(-c3ccccc3)c3ccccc3[s+]c2c1 | 2% | 99% (active) | 99.5% (active) | 2% | 100% (active) | 99.3% (active) | 6% | 99% (active) | 99.5% (active) | 1% | 99% (active) | 99% (active) | -13% | 99% (active) | 99.2% (active) | 1% | 99% (active) | 99.2% (active)
5 | [Cl][Hg][c]1ccc2ccccc2c1 | 99% (active) | 98% (active) | 85.8% (active) | 100% (active) | 97% (active) | 89.5% (active) | 100% (active) | 98% (active) | 90.9% (active) | 100% (active) | 97% (active) | 89.3% (active) | 99% (active) | 97% (active) | 88.1% (active) | 100% (active) | 97% (active) | –
6 | C/C1=C\[C@H](C)C[C@H](C)OC(=O)C[C@H](c2ccc(O)cc2)NC(=O)[C@@H](Cc2c(Br)[nH]c3ccccc23)N(C)C(=O)[C@H](C)NC(=O)[C@@H](C)C1 | 67% | 98% (active) | 84.8% (active) | 88% (active) | 99% (active) | 81.3% (active) | 98% (active) | 99% (active) | 88.7% (active) | 97% (active) | 99% (active) | 81.5% (active) | 99% (active) | 99% (active) | 77.1% (active) | 82% (active) | 98% (active) | 80% (active)
7 | [Cl-].[Cl-].[Cl-].[O-]c1cccc2cccnc12.[O-]c1cccc2cccnc12.[O]=[Mo] | 96% (active) | 96% (active) | 87.5% (active) | 73% (active) | 73% (active) | 91.4% (active) | 72% (active) | 72% (active) | 89.2% (active) | 96% (active) | 96% (active) | 88.6% (active) | 64% | 64% | 90.4% (active) | 72% (active) | 72% (active) | 87.7% (active)
8 | Clc1ccc2c(c1)C(c1ccccc1Cl)=NCC(SCCN1CCOCC1)=N2 | 56% | 94% (active) | 96.8% (active) | 29% | 92% (active) | 93.6% (active) | 63% | 98% (active) | 89.7% (active) | 45% | 81% (active) | 82% (active) | 48% | 93% (active) | 95.6% (active) | 52% | 95% (active) | 91.5% (active)
9 | CC1=C[C@H]2O[C@H]3C[C@H]4OC(=O)/C=C\C=C\C(=O)OCC[C@@H](C)C(O)C(=O)OC[C@@]2(CC1)[C@@]4(C)[C@]31CO1 (stereo partly drawn) | 99% (active) | 98% (active) | 93.5% (active) | 99% (active) | 99% (active) | 95% (active) | 100% (active) | 99% (active) | 95% (active) | 99% (active) | 98% (active) | 93.2% (active) | 99% (active) | 99% (active) | 94.3% (active) | 99% (active) | 98% (active) | 93.5% (active)
10 | O=[N+]([O-])O.c1ccc([As+](c2ccccc2)(c2ccccc2)c2ccccc2)cc1 | 26% | 96% (active) | 97% (active) | 43% | 99% (active) | 97.9% (active) | 21% | 98% (active) | 97% (active) | 7% | 92% (active) | 97.6% (active) | 16% | 97% (active) | 97% (active) | 24% | 96% (active) | 95.8% (active)
11 | O=C(N/N=C/c1cc(Br)cc(Br)c1[O-])c1ccccc1O.O=C(N/N=C/c1cc(Br)cc(Br)c1[O-])c1ccccc1O.[Mn+2] | 96% (active) | 94% (active) | 97.6% (active) | 98% (active) | 96% (active) | 95.7% (active) | 98% (active) | 93% (active) | 93.2% (active) | 93% (active) | 90% (active) | 97.3% (active) | 96% (active) | 94% (active) | 96% (active) | 96% (active) | 94% (active) | 98% (active)
12 | CC12CCC3C(CCC4Cc5nc6nnnn6cc5CC43C)C1CCC2O (stereo not drawn) | 4% | 79% (active) | 55% | 20% | 71% (active) | 40.9% | 14% | 85% (active) | 51% | 4% | 44% | 29.6% | 2% | 38% | 53.8% | 11% | 82% (active) | 47%
13 | O=[N+]([O-])c1cc(Cl)ccc1S(=O)(=O)F | 98% (active) | 98% (active) | 99.7% (active) | 98% (active) | 99% (active) | 99.6% (active) | 99% (active) | 99% (active) | 99.5% (active) | 98% (active) | 98% (active) | 99.2% (active) | 98% (active) | 98% (active) | 99.5% (active) | 96% (active) | 98% (active) | 99.5% (active)
14 | Cc1cc2c(cc1O)C(C)(C)CCC2(C)C | 8% | 70% (active) | -6.9% | -1% | 77% (active) | 97.2% (active) | 1% | 78% (active) | 47.9% | 9% | 90% (active) | 52.8% | 0% | 83% (active) | 96.8% (active) | -2% | 62% | 97.3% (active)
15 | CC(=O)CC(=O)Nc1c(C)[c]([Hg][O]C(C)=O)c(C)[c]([Hg][O]C(C)=O)[c]1[Hg][O]C(C)=O | 60% | 93% (active) | 90.8% (active) | 99% (active) | 94% (active) | 92.6% (active) | 57% | 94% (active) | 92.8% (active) | 33% | 93% (active) | 88% (active) | 99% (active) | 94% (active) | 92.2% (active) | 85% (active) | 93% (active) | 90% (active)
16 | CC12CCC(=O)C=C1CCC1C2CCC2(C)C(O[Si](C)(C)OC3CCC4C5CCC6=CC(=O)CCC6(C)C5CCC34C)CCC12 (stereo not drawn) | 3% | 44% | 98.8% (active) | -12% | 16% | 98.7% (active) | 0% | 37% | 95.8% (active) | 1% | 33% | 58.4% | -1% | 0% | 97.1% (active) | 6% | 53% | 96.8% (active)
17 | O=C(O)CN1CCN(CC(=O)O)CC(=O)[O][Hg][O]C(=O)C1 | 100% (active) | 99% (active) | 99.3% (active) | 100% (active) | 100% (active) | 99.4% (active) | 99% (active) | 99% (active) | 99.5% (active) | 99% (active) | 99% (active) | 98.3% (active) | 100% (active) | 100% (active) | 99.3% (active) | 99% (active) | 99% (active) | 99.2% (active)
18 | COC1CC(OC2C(C)OC(OC3C(C)OC(OC4CCC5(C)C(=CCC6(O)C5CC(OC(=O)c5ccc(O)cc5)C5(C)C(O)(C(C)=O)CCC65O)C4)CC3OC)CC2OC)OC(C)C1O (stereo not drawn) (tested in a mixture with another compound) | 1% | 68% | 45.9% | 8% | 82% (active) | 39.1% | 1% | 89% (active) | 68.7% | -7% | 49% | 48.6% | 6% | 74% (active) | 60.5% | -3% | 83% (active) | 55.1%
19 | C[AsH](C)CC[AsH](C)C.C[AsH](C)CC[AsH](C)C.C[AsH](C)CC[AsH](C)C.[Ni] | 79% (active) | 98% (active) | 96.9% (active) | 51% | 99% (active) | 95% (active) | 93% (active) | 99% (active) | 96.7% (active) | 74% (active) | 97% (active) | 93.5% (active) | 68% | 99% (active) | 96.5% (active) | 56% | 99% (active) | 96.5% (active)
